# Reference: PubChem BioAssay (Tox21)
# Several values for one entry are separate records, joined by “and”; a condition that tells them apart may be missing. Equal entries are not always repeated. Results filed as inconclusive are left out. A call without a number means that no potency is given here. The source holds several records for some structures; these can differ, active in one and inactive in another. Activity calls are given as the source filed them. Unless noted, calls come from the whole dose curve; as a rule, active = well fitted curve in the direction sought with a large enough effect in the repeat runs; inconclusive = weak or mixed curves; inactive = no such curve, though single readings can be large; an effect the other way counts as inactive or inconclusive. Residues, ends and D or L forms follow the SMILES beside them.
# How the values were obtained:
# [1] = qHTS assay for small molecule agonists of the p53 signaling pathway (AID 651631; calls by dose curve; note: nearly all actives have a fitted effect of over 15% in size; note: potency is the fitted concentration of half-maximal effect); details: HCT-116 p53RE-bla reporter, beta-lactamase FRET ratio, 16 h; series mostly up to 73.3 µM
# Method in brief: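 HCT-116 cells carrying a beta-lactamase reporter under p53 response elements were dosed with compound for 16 h at 37 °C. LiveBLAzer B/G FRET substrate was then added for 2 h at room temperature, and fluorescence intensity was read to detect pathway agonism.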
# [2] = qHTS assay for small molecules that induce genotoxicity in human embryonic kidney cells expressing luciferase-tagged ATAD5 (AID 651632); details: HEK293T ATAD5-luciferase induction, 16 h; series mostly up to 83.3 µM; note: nearly all actives have a fitted effect of over 15% in size; note: potency is the fitted concentration of half-maximal effect
# Method in brief: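 Increased luciferase signal from ATAD5-tagged reporter cells indicates DNA-damage-driven ATAD5 induction. HEK293T cells are treated for 16 hr at 37C before detection with Amplite.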
# [3] = qHTS assay for small molecule agonists of the p53 signaling pathway - cell viability (AID 651633; calls by dose curve; note: nearly all actives have a fitted effect of over 30% in size; note: potency is the fitted concentration of half-maximal effect); details: p53RE-bla HCT-116 viability, ATP luminescence, 16 h; series mostly up to 83.3 µM
# Method in brief: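 p53RE-bla cells, seeded at 4,000 per well and rested 5 h at 37 C/5% CO2, received compounds in DMSO for 16 h at 37 C. CellTiter-Glo was then added, and luminescence was read after 30 min at room temperature to gauge cytotoxicity.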
# [4] = qHTS assay for small molecules that induce genotoxicity in human embryonic kidney cells expressing luciferase-tagged ATAD5 - cell viability (AID 651634; calls by dose curve; note: nearly all actives have a fitted effect of over 25% in size; note: potency is the fitted concentration of half-maximal effect); details: HEK293T ATAD5-luc cells viability, CellTiter-Fluor, 15.5 h; series mostly up to 83.3 µM
# Method in brief: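 Cytotoxicity counterscreen in HEK293T cells bearing an ATAD5-luciferase reporter: live-cell protease activity measured by CellTiter-Fluor fluorescence after 15.5 hr compound exposure.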
# [5] = qHTS assay for small molecule disruptors of the mitochondrial membrane potential - cell viability (AID 720634; calls by dose curve; note: nearly all actives have a fitted effect of over 20% in size; note: potency is the fitted concentration of half-maximal effect); details: HepG2 viability, ATP luminescence (CellTiter-Glo), 1 h; series mostly up to 83.2 µM
# Method in brief: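 After overnight attachment at 37 C, HepG2 cells received compound or DMSO vehicle for 1 hr. Viability is then taken from ATP-driven luminescence following a 30 min room-temperature CellTiter-Glo step.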
# [6] = qHTS assay for small molecule disruptors of the mitochondrial membrane potential (AID 720635); details: HepG2 mitochondrial membrane potential, Mito-MPS dye ratio; series mostly up to 83.2 µM; note: potency is the fitted concentration of half-maximal effect
# Method in brief: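 HepG2 cells (2,000/well) attached overnight at 37C, then took compound for 1 hr at 37C, 5% CO2. Mito-MPS dye was added for 30 min; fluorescence was read at 490/535 nm (monomers) and 540/590 nm (aggregates).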
# [7] = qHTS assay to test for compound auto fluorescence at 590 nm (red) in HepG2 cells (AID 720674); details: HepG2 autofluorescence, red 540/590 nm, 1 h; series mostly up to 91.3 µM
# Method in brief: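 Compound auto-fluorescence is scored relative to Rose Bengal sodium, measured at 540/590 nm in live HepG2 cultures after 1 hr compound contact (37 C, 5% CO2).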
# [8] = qHTS assay to test for compound auto fluorescence at 535 nm (green) in HepG2 cells (AID 720675); details: green autofluorescence 485/535 nm, 1 h; series mostly up to 91.3 µM
# [9] = qHTS assay to test for compound auto fluorescence at 460 nm (blue) in HEK293 cells (AID 720678); details: blue autofluorescence 405/460 nm; series mostly up to 91.3 µM
# Method in brief: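 Measured: blue fluorescence (Ex 405/Em 460 nm) of compound-treated HEK293 cells, incubated overnight at 37C with 5% CO2 and scaled to triamterene equivalents.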
# [10] = qHTS assay to test for compound auto fluorescence at 590 nm (red) in HEK293 cells (AID 720679); details: red autofluorescence 540/590 nm; series mostly up to 91.3 µM
# Method in brief: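 Using HEK293 cells at 2,000 per well, the screen added 23 nL of each compound after cell attachment and incubated overnight (37C, 5% CO2). The plate reader then captured red-label fluorescence, Ex/Em 540/590nm.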
Compound,Potency [1],Potency [2],Potency [3],Potency [4],Potency [5],Potency [6],outcome [7],outcome [8],outcome [9],outcome [10]
Oc1ccc(/C=C/c2cc(O)cc(O)c2)cc1,54.5 µM (active),2.54 µM (active) and 2.46 µM (active) and 3.06 µM (active),inactive and 54.5 µM (active),24.3 µM (active),inactive,2.11 µM (active) and 692 nM (active) and 969 nM (active),inactive,inactive,inactive,inactive
c1ccc2[nH]ccc2c1,inactive,inactive,inactive,inactive,inactive,,inactive,inactive,inactive,inactive
C1N2CN3CN1CN(C2)C3,inactive,inactive,inactive,inactive,inactive,,inactive,inactive,inactive,inactive
CCOc1ccc(NC(=O)CC(C)O)cc1 (centres undefined),inactive,inactive,inactive,inactive,inactive,,inactive,inactive,inactive,inactive
CC(=O)Nc1nnc(S(N)(=O)=O)s1,inactive,inactive,inactive,inactive,inactive,,inactive,inactive,inactive,inactive
C[C@]12C=CC(=O)C=C1CC[C@@H]1[C@@H]2[C@@H](O)C[C@@]2(C)[C@H]1CC[C@]2(O)C(=O)CO,inactive,inactive,inactive,inactive,inactive,,inactive,inactive,inactive,inactive
Nc1ccn([C@H]2CC[C@@H](CO)O2)c(=O)n1,inactive,inactive,inactive,inactive,inactive,,inactive,inactive,inactive,inactive
Nc1ccc(S(=O)(=O)Nc2nccs2)cc1,inactive,inactive,inactive,inactive,inactive,inactive,inactive,inactive,inactive,inactive
O=c1cc[nH]c(=S)[nH]1,inactive,inactive,inactive,inactive,inactive,,inactive,inactive,inactive,inactive
CCCN(CCC)S(=O)(=O)c1ccc(C(=O)O)cc1,inactive,inactive,inactive,inactive,inactive,,inactive,inactive,inactive,inactive
NC(=O)NC1NC(=O)NC1=O (centres undefined),inactive,inactive,inactive,inactive,inactive,,inactive,inactive,inactive,inactive
O=C(O)c1cccc([N+](=O)[O-])c1,inactive,inactive,inactive,inactive,inactive,,inactive,inactive,inactive,inactive
Cc1cc(=O)[nH]c(=S)[nH]1,inactive,inactive,inactive,inactive,inactive,inactive,inactive,inactive,inactive,inactive
CC(O)CN(CCN(CC(C)O)CC(C)O)CC(C)O (centres undefined),inactive,inactive,inactive,inactive,inactive,,inactive,inactive,inactive,inactive
CC(C)(Oc1ccc(C2CC2(Cl)Cl)cc1)C(=O)O (centres undefined),inactive,inactive,inactive,inactive,inactive,,inactive,inactive,inactive,inactive
Cc1noc(NS(=O)(=O)c2ccc(N)cc2)c1C,inactive,inactive,inactive,inactive,inactive,,inactive,inactive,inactive,inactive
NC(=O)c1cnccn1,inactive,inactive,inactive,inactive,inactive,,inactive,inactive,inactive,inactive
O=C(O)CCCCCCCC(=O)O,inactive,inactive,inactive,inactive,inactive,,inactive,inactive,inactive,inactive
CCCCOC(=O)CC(CC(=O)OCCCC)(OC(C)=O)C(=O)OCCCC,inactive,inactive,inactive,inactive,inactive and 7.78 µM (active),8.73 µM (active),inactive,inactive,inactive,inactive
Cc1ccc(O)cc1,inactive,inactive,inactive,inactive,inactive,inactive,inactive,inactive,inactive,inactive
CCCNC(=O)NS(=O)(=O)c1ccc(Cl)cc1,inactive,inactive,inactive,inactive,inactive,inactive,inactive,inactive,inactive,inactive
O=C(O)c1[nH]n(-c2ccc(S(=O)(=O)O)cc2)c(=O)c1N=Nc1ccc(S(=O)(=O)O)cc1,inactive,inactive,inactive,30.7 µM (active) and 57.1 µM (active),inactive,,inactive,inactive,inactive,inactive
COc1ccc2[nH]cc(CCNC(C)=O)c2c1,inactive,inactive,inactive,inactive,inactive,,inactive,inactive,inactive,inactive
O=S(=O)(O)c1ccc2cc(O)ccc2c1,inactive,inactive,inactive,inactive,inactive,,inactive,inactive,inactive,inactive

Compound,Potency [1],Potency [2],Potency [3],Potency [4],Potency [5],Potency [6],outcome [7],outcome [8],outcome [9],outcome [10]
COC(=O)[C@H](Cc1ccccc1)NC(=O)[C@@H](N)CC(=O)O (H-Asp-Phe-OMe),inactive,inactive,inactive,inactive,inactive,,inactive,inactive,inactive,inactive
O=C(O)c1cc(N=Nc2ccc(S(=O)(=O)Nc3ccccn3)cc2)ccc1O,inactive,inactive,inactive,23.7 µM (active) and 27.4 µM (active) and 48.6 µM (active),inactive,,inactive,inactive,inactive,inactive
CC(O)C(=O)O (centres undefined),inactive,inactive,inactive,inactive,inactive,,inactive,inactive,inactive,inactive
Nc1ccc(C(=O)O)cc1,inactive,inactive,inactive,inactive,inactive,,inactive,inactive,inactive,inactive
NNC(=O)c1ccncc1,inactive,inactive,inactive,inactive,inactive,inactive,inactive,inactive,inactive,inactive
CC1(C)[C@@H]2CC[C@@]1(C)C(=O)C2,inactive,inactive,inactive,inactive,inactive,,inactive,inactive,inactive,inactive
CCCCCCCCCCCCCCCC(=O)O,inactive,inactive,inactive,inactive,inactive,,inactive,inactive,inactive,inactive
CCCCC(CC)COC(=O)/C=C/c1ccc(OC)cc1 (centres undefined),inactive,inactive,inactive,inactive,inactive,54.2 µM (active),inactive,inactive,inactive,inactive
CC(=O)NS(=O)(=O)c1ccc(N)cc1,inactive,inactive,inactive,inactive,inactive,,inactive,inactive,inactive,inactive
O=c1ccc2ccccc2o1,inactive,inactive,inactive,inactive,inactive,inactive,inactive,inactive,inactive,inactive
CCCC(O)C(CC)CO (centres undefined),inactive,inactive,inactive,inactive,inactive,,inactive,inactive,inactive,inactive
CC(O)CO (centres undefined),inactive,inactive,inactive,inactive,inactive,,inactive,inactive,inactive,inactive
Cc1ccc(C)c(OCCCC(C)(C)C(=O)O)c1,,inactive,,inactive,inactive,inactive,inactive,inactive,inactive,inactive
CC(=O)OCC(COC(C)=O)OC(C)=O,,inactive,inactive,inactive,inactive,inactive,inactive,inactive,inactive,inactive
O=C1NC(=O)c2ccccc21,,,inactive,inactive,inactive,inactive,inactive,inactive,inactive,inactive
CNC[C@H](O)c1cccc(O)c1,inactive,,inactive,inactive,inactive,,inactive,inactive,inactive,inactive
CCC1(c2ccccc2)C(=O)NCNC1=O,inactive,,inactive,,inactive,inactive,inactive,inactive,inactive,inactive
Cc1cn([C@H]2C[C@H](N=[N+]=[N-])[C@@H](CO)O2)c(=O)[nH]c1=O,inactive,,inactive,,inactive,inactive,inactive,inactive,inactive,inactive
C/C=C/c1ccc(OC)cc1,,,inactive,inactive,inactive,,inactive,inactive,inactive,inactive
O=S(=O)(O)NC1CCCCC1,,,,inactive,inactive,,inactive,inactive,inactive,inactive
O=C(O)C(=O)O,,inactive,inactive,inactive,inactive,inactive,inactive,inactive,inactive,inactive
NC(=O)c1ccccc1O,inactive,inactive,inactive,inactive,inactive,,inactive,inactive,inactive,inactive
NC(N)=O,,inactive,inactive,inactive,inactive,,inactive,inactive,inactive,inactive
Cc1ccccc1C(OCCN(C)C)c1ccccc1 (centres undefined),,inactive,inactive,inactive,inactive,,inactive,inactive,inactive,inactive
